The target of assay [1] is Thyrotropin-releasing hormone receptor (Homo sapiens) (UniProt P34981). The experiment in a line: qHTS assay to identify small molecule agonists of the thyrotropin-releasing hormone receptor (TRHR) signaling pathway (AID 1346891; calls by dose curve; also: series mostly up to about 58 µM). In short, it runs like this:
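TRHR-expressing HEK293 cells were plated 18 h at 37 °C/5% CO2, loaded with calcium dye 2 h at 37 °C, then given compound in DMSO; fluorescence was read kinetically for 3 min at 1 s intervals.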
In general terms: Quantitative high-throughput screening tests each substance at several concentrations.

Assay [2] is described as follows: Human pregnane X receptor (PXR) small molecule agonists, qHTS cell viability counter screen (AID 1346977). Also: nearly all actives have a fitted effect of over 50% in size. In short, it runs like this:
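PXR-Luc HepG2 cells in medium with 5% charcoal-stripped FBS were pre-incubated 5hr, then exposed to compounds for 24hr at 37C. Viability was read in the same wells by CellTiter-Fluor fluorescence, reagent added after 23hr with a 1hr incubation.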

The nature of assay [3]: Caspase-3/7 induction in HepG2 cells by small molecules, qHTS assay (AID 1346978). Also: nearly all actives have a fitted effect of over 15% in size. The method in brief: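 Wild-type HepG2 cells, 2,000/well, settled 5 hr at 37 C and 5% CO2, then compound-treated for 17 hr; caspase-3/7 activity read by luminescent Caspase-Glo 3/7 after 30 min at room temperature.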
Assay [4] in a line: Caspase-3/7 induction in CHO-K1 cells by small molecules, qHTS assay (AID 1346980). Also: nearly all actives have a fitted effect of over 15% in size. In short, it runs like this: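 Wild-type CHO-K1 cells exposed to compounds for 17hr at 37 C, 5% CO2. Caspase-3/7 activity then measured by Caspase-Glo 3/7 luminescence after 30min at room temperature.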
The nature of assay [5]: Caspase-3/7 induction in HepG2 cells by small molecules, qHTS cell viability counter screen (AID 1346981). Also: nearly all actives have a fitted effect of over 30% in size. Also: potency is read from the fitted curve at half-maximal effect. The method in brief: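 Wild-type HepG2 cells, 2,000/well, settled 5 hr at 37 C, 5% CO2 before compound addition. Viability read by CellTiter-Fluor fluorescence, reagent added after 16 hr compound exposure, then 1 hr at 37C, in the same wells as the caspase read.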
The target in assay [6] is Nuclear receptor subfamily 1 group I member 2 (Homo sapiens) (UniProt O75469). Briefly: Human pregnane X receptor (PXR) small molecule agonists, qHTS assay (AID 1346982). Also: nearly all actives have a fitted effect of over 35% in size. Also: potency is read from the fitted curve at half-maximal effect. The method in brief: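 PXR-Luc HepG2 reporter cells (CYP3A4-driven luciferase) in 5% charcoal-stripped FBS medium, plated 5 h before compound addition, then treated 24 h at 37C. Luciferase read by ONE-Glo luminescence after 30 min at room temperature.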
Sequence of Nuclear receptor subfamily 1 group I member 2 (Homo sapiens) (O75469 whole entry, looked up): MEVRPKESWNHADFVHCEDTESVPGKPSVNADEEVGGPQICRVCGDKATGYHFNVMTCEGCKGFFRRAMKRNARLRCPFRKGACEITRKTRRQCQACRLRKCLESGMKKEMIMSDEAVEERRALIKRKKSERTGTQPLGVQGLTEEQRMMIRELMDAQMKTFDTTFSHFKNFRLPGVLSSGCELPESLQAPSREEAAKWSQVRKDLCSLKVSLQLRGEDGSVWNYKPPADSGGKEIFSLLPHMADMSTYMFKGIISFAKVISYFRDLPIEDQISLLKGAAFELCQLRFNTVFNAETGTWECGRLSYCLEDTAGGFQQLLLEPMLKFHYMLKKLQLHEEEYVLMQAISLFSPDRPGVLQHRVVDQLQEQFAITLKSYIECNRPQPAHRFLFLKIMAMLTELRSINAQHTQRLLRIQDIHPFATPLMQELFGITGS

In assay [7] the target is Nuclear receptor subfamily 1 group I member 2 (Rattus norvegicus) (UniProt Q9R1A7). Briefly: Rat pregnane X receptor (rPXR) activation by small molecules, qHTS assay (AID 1346983). Also: nearly all actives have a fitted effect of over 20% in size. Also: potency is read from the fitted curve at half-maximal effect. Particulars: rPXR luciferase reporter cells, One-Glo luminescence, 24 h; max activation: active compounds read high. In short, it runs like this:
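Cell-based rPXR activation assay: rPXR cells, 2,000 per well, rested 5hr at 37 C, then exposed to compounds in DMSO for 24 hr at 37 C. Luciferase activity read by One-Glo luminescence after 30 min at room temperature.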

Assay [8] concerns the target Nuclear receptor subfamily 1 group I member 2 (Homo sapiens) (UniProt O75469). The experiment in a line: CYP3A4 induction through human pregnane X receptor (PXR) by small molecules, qHTS assay (AID 1346984). Also: nearly all actives have a fitted effect of over 40% in size. Also: potency is read from the fitted curve at half-maximal effect. In short, it runs like this:
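DPX-2 HepG2 cells carrying a PXR response element and CYP3A4-promoter luciferase construct, treated with compounds 24 hr at 37C. Then P450-Glo CYP3A4 Luciferin-IPA substrate (3uM final) for 3 hr at 37C, One-Glo added, luminescence read.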

The target is the same in assay [9]. The experiment in a line: Human pregnane X receptor (PXR) activation by small molecules, qHTS assay (AID 1346985). Also: nearly all actives have a fitted effect of over 40% in size. Also: potency is read from the fitted curve at half-maximal effect. The method in brief: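 DPX-2 cells (HepG2 co-transfected with a PXR response element and a CYP3A4-promoter luciferase construct) were seeded at 2,000 per well, rested 5 hr at 37C, then exposed to DMSO-dissolved compounds for 24 hr. Activation was read as luciferase luminescence.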

The nature of assay [10]: Caspase-3/7 induction in CHO-K1 cells by small molecules, qHTS cell viability counter screen (AID 1346979). Also: nearly all actives have a fitted effect of over 35% in size. Also: potency is read from the fitted curve at half-maximal effect. The method in brief:
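Wild-type CHO-K1 cells were seeded at 1,500 per well, rested 5hr at 37 C, then exposed to compounds in DMSO. After 16hr, CellTiter-Fluor reagent was added and fluorescence read 1hr later as the viability measure.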

A number with no mark means an inactive call. Results filed as inconclusive are left out. The source made the active and inactive calls. Unless noted, calls follow the shape of the dose curve; as a rule, active = well fitted curve in the direction sought with a large enough effect in the repeat runs; inconclusive = weak or mixed curves; inactive = no such curve, though single readings can be large; an effect the other way counts as inactive or inconclusive.
% is scaled to controls: 0 for no effect and ±100 for the full control effect.

Sequence of Nuclear receptor subfamily 1 group I member 2 (Rattus norvegicus) (Q9R1A7 whole entry, looked up): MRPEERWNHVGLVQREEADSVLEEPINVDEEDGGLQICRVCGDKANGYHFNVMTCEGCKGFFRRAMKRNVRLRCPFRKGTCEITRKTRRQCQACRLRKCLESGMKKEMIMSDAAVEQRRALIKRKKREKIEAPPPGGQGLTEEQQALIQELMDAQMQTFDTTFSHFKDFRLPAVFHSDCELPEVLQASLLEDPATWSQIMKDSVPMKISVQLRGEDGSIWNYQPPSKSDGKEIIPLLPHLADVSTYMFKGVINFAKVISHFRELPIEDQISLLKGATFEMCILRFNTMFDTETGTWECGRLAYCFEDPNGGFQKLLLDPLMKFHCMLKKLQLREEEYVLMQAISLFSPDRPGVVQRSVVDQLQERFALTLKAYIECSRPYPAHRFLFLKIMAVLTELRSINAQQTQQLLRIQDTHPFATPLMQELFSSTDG
Sequence of Thyrotropin-releasing hormone receptor (Homo sapiens) (P34981 whole entry, looked up): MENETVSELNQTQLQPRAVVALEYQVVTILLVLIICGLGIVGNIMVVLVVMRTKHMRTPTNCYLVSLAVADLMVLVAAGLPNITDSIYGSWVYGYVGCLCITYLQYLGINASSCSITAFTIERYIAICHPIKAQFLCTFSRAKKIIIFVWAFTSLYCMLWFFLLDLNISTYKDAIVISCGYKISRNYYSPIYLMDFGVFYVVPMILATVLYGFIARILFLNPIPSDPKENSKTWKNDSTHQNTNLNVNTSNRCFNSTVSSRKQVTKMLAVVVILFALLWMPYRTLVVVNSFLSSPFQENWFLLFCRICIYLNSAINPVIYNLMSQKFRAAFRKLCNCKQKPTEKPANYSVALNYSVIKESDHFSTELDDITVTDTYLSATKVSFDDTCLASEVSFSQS

On to `CCCCCO`, for which the compound was called inactive in [1]. For the same compound, the Potency entry in assay [2], in [3], in assay [4], in assay [5] and in assay [6] was “inactive” in each case.

`OCCc1ccncc1`: the call in assay [1] was inactive. The Potency result in assay [2], in assay [3], in assay [4], in assay [5] and in assay [6] was “inactive” throughout.

With `CC(=O)OCC(=O)[C@@]1(O)CC[C@H]2[C@@H]3CCC4=CC(=O)C=C[C@]4(C)[C@@]3(F)[C@@H](O)C[C@@]21C`, in [1], the outcome was inactive. The Potency entry in assay [2], in [3], in [4], in assay [5], in [6] and in [9] was “inactive” each time. Further, the results for the Potency in assay [7] and in [8] were 8.91 µM (active) and 0.631 µM (active), respectively.

Turning to `CCCCCCC/C=C/C=O`, the compound was called inactive in assay [1]. Also, the Potency entry in [2], in [3], in assay [4] and in assay [6] was “inactive” throughout.

On to `O=c1[nH]nc(-c2ccc([N+](=O)[O-])o2)o1`, for which the compound was classed as inactive in [1]. Also, the Potency entry in assay [3] and in assay [4] was “inactive” each time. For the same compound, the Potency in [10] was 61.1 µM (active); in [5], 54.5 µM (active); in [6], 61.1 µM (active).

With `CCN(CCCCOC(=O)c1ccc(OC)c(OC)c1)C(C)Cc1ccc(OC)cc1` (stereo unspecified), the result in assay [1] was inactive. The Potency result in assay [3], in assay [10], in [4], in assay [5], in assay [6] and in [8] was “inactive” throughout. In addition, in [9], the Potency entry was “inactive”. Also, in assay [7], the max activation is 3.44%.

On to `CC(=O)Oc1cccc2c1C(=O)c1c(OC(C)=O)cc(C(=O)O)cc1C2=O`, for which the compound was called inactive in assay [1]. In addition, the Potency entry in assay [3], in [4] and in [6] was “inactive” throughout. Further, in [5], the Potency was 29.8 µM (active).

For the compound `CCCC1CCOC(C)S1` (stereo unspecified), in assay [1], the compound was called inactive. Also, the Potency entry in assay [3], in assay [10], in assay [4], in [5] and in assay [6] was “inactive” in each case.

For the compound `CC(C(=O)O)c1ccc(/C=C2\CCCCC2=O)cc1` (stereo unspecified), the Potency entry in assay [2], in [3], in assay [10], in assay [4] and in assay [5] was “inactive” each time.

Turning to `CC1(C)CC(=O)CC(C)(C)N1`, in assay [1], the compound was classed as inactive. Besides, the Potency result in assay [3], in [10], in assay [4], in assay [5] and in assay [6] was “inactive” each time.

As for `CC(C(=O)O)c1ccc2c(c1)Cc1cccnc1O2` (stereo unspecified), in assay [1], the outcome was inactive. Moreover, the Potency result in assay [3] and in [4] was “inactive” throughout. Moreover, in assay [7], the max activation is -0.373%.

Turning to `CCOc1ccc2c(c1)C(C)CC(C)(C)N2` (stereo unspecified), the call in assay [1] was inactive. In addition, the Potency result in [3], in [10], in assay [4] and in assay [5] was “inactive” each time. In addition, in [6], the Potency was 34.4 µM (active).

Regarding `CC(C)(Cc1c[nH]c2ccccc12)NCC(O)COc1ccccc1C#N` (stereo unspecified), the call in [1] was inactive. Also, the Potency entry in assay [3], in assay [10], in [4], in [5] and in [6] was “inactive” in each case. The max activation in [7] is 11.7%. Further, the Potency in assay [8] was 12.6 µM (active); in assay [9], 28.2 µM (active).

With `CC(C)(O)C(=O)O`, the Potency result in assay [2], in assay [3], in assay [10], in assay [4], in assay [5] and in assay [6] was “inactive” each time.

As to `O=C(N[C@@H](Cc1ccccc1)[C@@H](O)C(=O)N1C[C@@H](O)[C@@H](O)C1)c1cc2cc(Cl)ccc2[nH]1`, in assay [1], the compound was called inactive. Further, the Potency result in assay [3], in [10], in assay [4], in assay [5] and in assay [6] was “inactive” throughout.

Consider `CCCCC(CC)COCCC#N` (stereo unspecified), for which the call in assay [1] was inactive. In addition, the Potency entry in assay [3], in [10], in assay [4] and in [6] was “inactive” throughout.

Consider `O=C1OC(=O)C2CC=CCC12` (stereo unspecified), for which the outcome in assay [1] was inactive. The Potency entry in assay [3], in [10], in assay [4] and in assay [6] was “inactive” in each case.

Regarding `CS(C)=O`, the Potency result in [2], in assay [3], in assay [10], in [4], in [5] and in assay [6] was “inactive” each time.

Take `CC1(COc2ccc(CC3SC(=O)NC3=O)cc2)CCCCC1` (stereo unspecified): in assay [1], the result was inactive. Further, the Potency result in [3], in [4] and in assay [5] was “inactive” throughout. In addition, in assay [7], the max activation was 5.72%.

As for `CC1=C(C)C(=O)C(C(CCCCCC(=O)O)c2ccccc2)=C(C)C1=O` (stereo unspecified), the compound was classed as inactive in assay [1]. Besides, the Potency entry in assay [3], in assay [4], in [6] and in assay [9] was “inactive” throughout. In addition, the values for the Potency in [10] and in assay [8] were 26.6 µM (active) and 10 µM (active), respectively. Moreover, the max activation in assay [7] is -6.02%.

In the case of `CCc1c(C)[nH]c2c1C(=O)C(CN1CCOCC1)CC2` (stereo unspecified), the call in [1] was inactive. Also, the Potency result in [3], in [10], in [4] and in assay [5] was “inactive” in each case. Besides, the max activation in [7] was -1.99%.

With `COc1ccc(CN(CCN(C)C)c2ncccn2)cc1`, the result in assay [1] was inactive. The Potency entry in assay [3], in assay [10], in assay [4], in [5], in assay [6] and in assay [8] was “inactive” in each case. Also, the Potency result in assay [9] is “inactive”. Also, the max activation in assay [7] is -0.0529%.

Turning to `C/C(=C(\CCO)SS/C(CCO)=C(\C)N(C=O)Cc1cnc(C)nc1N)N(C=O)Cc1cnc(C)nc1N`, in assay [1], the outcome was inactive. Also, the Potency entry in assay [3], in assay [10], in assay [4], in assay [5], in [6] and in assay [8] was “inactive” each time. Also, in assay [9], the Potency entry is “inactive”. Moreover, the max activation in assay [7] is -1.12%.

Regarding `Oc1ccc(CCNCCCCCCNCCc2ccccc2)cc1O`, the outcome in assay [1] was inactive. For the same compound, the Potency result in assay [3], in assay [4], in [5] and in assay [6] was “inactive” in each case.

Regarding `CC(=O)Nc1cccc(N)c1`, the result in assay [1] was inactive. Besides, the Potency result in [3], in [10], in [4], in assay [5] and in assay [6] was “inactive” in each case.

`O=C(c1ccc(Cl)cc1)c1ccc(Cl)cc1`: the call in assay [1] was inactive. Also, the Potency entry in assay [10] and in assay [4] was “inactive” each time.

As to `CCC1=C(C)CN(C(=O)NCCc2ccc(S(=O)(=O)NC(=O)NC3CCC(C)CC3)cc2)C1=O` (stereo unspecified), in [1], the outcome was inactive. Besides, the Potency entry in assay [3], in assay [4], in assay [5] and in [6] was “inactive” each time.

Regarding `CC(Cc1ccccc1)(NC(=O)CN)c1ccccc1` (stereo unspecified), the Potency entry in assay [2], in assay [3], in assay [10], in assay [4] and in assay [5] was “inactive” in each case.

Consider `CCn1nc(Cc2ccccc2)cc1C1CCN(C[C@H]2C[C@H](N(C)[C@@H](C(=O)O)C(C)C)C[C@@H]2c2cccc(F)c2)CC1`, for which the outcome in assay [1] was inactive. Moreover, the Potency entry in [3], in assay [10], in assay [4] and in assay [6] was “inactive” in each case.

(Values after PubChem BioAssay (Tox21).)
